# Source: PubChem BioAssay AID489018 (Southern Research Specialized Biocontainment Screening …, 2010)
# The campaign covered roughly 2,300 compounds. About 350 (15%) were called active. How the calls were made is not given here. A selection follows. Measured potencies and affinities stand elsewhere.
# Experiment: HepG2 cell cytotoxicity, dose response, cytotoxicity control for non-replicating M. tuberculosis project (AID 489018);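 further: HepG2 human liver cells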
# Conditions: series mostly up to 20 µM
row,SMILES,outcome
1,Cc1n[nH]c(C)c1CCOc1ccc(C(C)C)cc1,inactive
2,CC(C)c1ccc(OCC(=O)NNC(=O)c2cnccn2)cc1,inactive
3,O=C(COC(=O)c1ccc(O)cc1O)c1ccc2c(c1)OCO2,inactive
4,O=C1Nc2ccccc2/C1=C/C(=O)c1cccs1,inactive
5,O=C(NN=C(Cc1ccccc1)Cc1ccccc1)c1ccncc1,inactive
6,CCCCCn1c(=O)c2ccccc2n2c(CCl)nnc12,inactive
7,CC(C)(C)Nc1nc(NC(C)(C)C)nc(-n2ccnc2)n1,inactive
8,CN1/C(=C\C(=O)COC(=O)C2COc3ccccc3O2)C(C)(C)c2ccccc21 (stereo unspecified),inactive
9,Cc1cccc(-c2nnc3sc(-c4ccccc4C)nn23)c1,inactive
10,Cc1cc(C)cc(OC(=O)CCN2C(=O)c3ccccc3C2=O)c1,inactive
11,Cc1cc(N2CCC(C)CC2)nc(-n2nc(C)cc2C)n1,inactive
12,Cc1cc(N2CCN(c3ccccc3)CC2)nc(-n2nc(C)cc2C)n1,inactive
13,CCOc1ccc(Nc2cc(C)nc(-n3nc(C)cc3C)n2)cc1,inactive
14,COc1ccc(/C=N/Nc2cc(C)nc(-n3nc(C)cc3C)n2)c(OC)c1,inactive
15,Cc1ccc(NC(=O)ON=C2CCCC2)cc1,inactive
16,Cc1cc(NC(=O)C2CCCCC2)n(-c2nc3ccccc3[nH]2)n1,inactive
17,O=C(OCn1nnc2ccccc2c1=O)c1cccs1,inactive
18,COc1cc(/C=N/NC(=O)c2ccncc2)ccc1OC(=O)c1cccc(F)c1,inactive
19,O=C(NCCCN1CCOCC1)c1c(O)c2cc(Br)cc(Br)c2[nH]c1=O,inactive
20,CC(C)Cc1nnc(NC(=O)CCS(=O)(=O)c2ccc(Cl)cc2)s1,inactive
21,C=CCNc1nnc(Sc2ncccc2[N+](=O)[O-])s1,inactive
22,Cc1cccc(OC(=O)c2sc3ncn(C)c(=O)c3c2C)c1,inactive
23,COc1cccc(N2C(=O)NC(=O)/C(=C/c3ccc([N+](=O)[O-])s3)C2=O)c1,inactive
24,CCCc1nnc(NC(=O)c2cc3ccccc3oc2=O)s1,inactive
25,CCc1ccc(OCC(=O)Nc2ccncc2)c(Br)c1,inactive
26,Cc1ccccc1C(=O)Nc1nnc(-c2ccco2)o1,inactive

row,SMILES,outcome
1,CCOc1ccc(C(=O)Nc2nnc(C3=COCCO3)o2)cc1,inactive
2,O=C(CCS(=O)(=O)c1ccccc1)Nc1nnc(-c2ccco2)o1,inactive
3,CC(C)(C)c1ccc(C(=O)Nc2nnc(C3=COCCO3)o2)cc1,inactive
4,Cc1ccsc1C(=O)OCC(=O)Nc1nnc(-c2ccccc2)o1,inactive
5,O=C(Nc1nnc(C2=COCCO2)o1)c1ccc(Cc2ccccc2)cc1,inactive
6,Cc1cc(C(=O)COc2cccc3cccnc23)c(C)n1C,inactive
7,CN(O)/C=c1/ccc2c(n1)C(=O)C=CC=2,inactive
8,Cc1ccc(-c2cc(C(F)F)nc(S(C)(=O)=O)n2)cc1,inactive
9,CN1C(=O)NC(=O)/C(=C/c2ccc([N+](=O)[O-])s2)C1=O,inactive
10,CC1Cc2cc(/C=C3/SC(=S)NC3=O)ccc2O1 (stereo unspecified),inactive
11,COc1ccc(S(=O)(=O)N(C(C)=O)c2ccc(OC(C)=O)c3ccccc23)cc1[N+](=O)[O-],inactive
12,Cc1ccccc1Nc1c(-c2ccccn2)nc2ccccn12,inactive
13,O=C(CCN1CCOCC1)c1ccc(Br)cc1,inactive
14,O=c1[nH]c(O)c(/C=C2/C=CC(c3cc(Cl)ccc3Cl)=N2)c(=O)[nH]1,inactive
15,CCOC(=O)C1(O)CC(C)=NN1C(=O)c1cccc(Br)c1 (stereo unspecified),inactive
16,CCOC(=O)Cc1cc(=O)n2[nH]cc(-c3ccc(Cl)cc3)c2n1,inactive
17,CN(C)CCOc1nc(-c2ccccc2)nc2c1oc1ccccc12,inactive
18,COc1ccc(CN2C(=O)/C(=C/c3ccncc3)SC2=S)cc1,inactive
19,Cc1ccccc1OCC(=O)OCC(=O)c1ccc[nH]1,inactive
20,Cc1cc(CC(C)C)n(-c2nc3ccccc3c(=O)n2OCC(N)=O)n1,inactive
21,O=C1/C(=C/c2ccccn2)COc2ccccc21,inactive
22,Cc1ccc(OCC(=O)OCc2c(C)noc2C)cc1C,inactive
23,COc1cc(N=c2ssnc2Cl)cc(OC)c1,inactive
24,COc1cc(OC)nc(-n2ncc(Br)c(Br)c2=O)n1,inactive
25,Cc1ccc(OCC(=O)Nc2ccc([N+](=O)[O-])cc2)cc1,inactive
26,Cc1ccc(NC(=O)COCC(=O)Nc2ccc(C)cc2)cc1,inactive

row,SMILES,outcome
1,CC(=O)OCCN(C)c1cc(SC(C)C)c2nonc2c1[N+](=O)[O-],inactive
2,CC(=O)OCCNc1cc(SCc2ccco2)c2nonc2c1[N+](=O)[O-],inactive
3,Cc1cccc(Cc2cnc(NC(=O)C3=NCCN3)s2)c1,inactive
4,S=C1SCN(Cc2cccnc2)CN1Cc1ccccc1,inactive
5,O=C1N(c2ccc3c(c2)OCCO3)C(c2ccccc2)C1(F)F (stereo unspecified),inactive
6,COc1ccc(CNC(=O)c2cc3cccc(O)c3oc2=N)cc1,inactive
7,Clc1ccc(CN2C3=NCCCN3c3ccccc32)cc1,inactive
8,COc1ccccc1NC(=O)C(=O)/C=C(\O)c1ccccc1,inactive
9,COc1ccc(NC(=O)c2ccc(-c3ccc([N+](=O)[O-])cc3)o2)cc1OC,inactive
10,O=C(Nc1nnc(C2=COCCO2)o1)c1ccc(F)cc1,inactive
11,Cc1nnc(NC(=O)c2ccc3ccccc3c2)o1,inactive
12,CCCCCCOC(=O)C(C#N)c1nc2ccccc2nc1N1CCN(CC)CC1 (stereo unspecified),inactive
13,CCCNC(=O)NC(=O)COc1ccc(-c2ccc(C#N)cc2)cc1,inactive
14,Cc1cccc(OC(=O)c2ccc3nccnc3c2)c1,inactive
15,O=C1CC(=O)CC(c2ccccc2)C1,inactive
16,CCOC(=O)CN1NC2(CCCC(C)C2)NC1=S (stereo unspecified),inactive
17,CCOC(=O)COc1ccc2c(=O)c(-c3ccccc3)coc2c1,inactive
18,O=C(N/N=C/c1ccc(OC(=O)c2cccs2)cc1)c1ccccn1,inactive
19,O=c1oc(-c2ccccc2[N+](=O)[O-])nc2ccccc12,inactive
20,CN(/N=C/c1ccc([N+](=O)[O-])o1)c1ccccc1,inactive
21,Nc1nc2ccccc2n1CCOc1ccc(Br)cc1,inactive
22,Cc1c(C(=O)NNC(=O)c2csc(N3CCOCC3)n2)oc2ccccc12,inactive
23,O=C(N/N=C/C=C/c1cccc([N+](=O)[O-])c1)c1ccncc1,inactive
24,O=C(Nc1nccs1)c1cc2cc(Cl)ccc2oc1=O,inactive
